Measurements: PubChem BioAssay (NCATS)
Inconclusive results are not listed. Unmarked numbers belong to inactive results. The source made the active and inactive calls. The call rests on the fitted dose curve; in most records, active means well fitted cell-killing curve with a large enough effect; inconclusive means small, poorly fitted or top-dose-only effect; inactive means flat fitted curve, though single readings scatter.

What was measured:
[1] = Cellular viability qHTS for adrenocortical cancer (ACC) cell line SW-13 (AID 1963989); conditions: SW-13 ACC cells viability, CellTiter-Glo, 48 h; activity (max response): active compounds read low; further: nearly all actives have a fitted effect of over 65% in size;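 on activity (max response): cells grown in serum-free medium with ITS supplement; on the % scale 0 is the no-effect control and ±100 the full control effect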
Method in brief: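 Luminescent ATP read-out (CellTiter-Glo, 20 min at room temperature) measured metabolically competent SW-13 cells after 48 h compound treatment. Final concentrations spanned up to 46 uM; bortezomib served as positive control.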

[2] = Cellular viability qHTS for adrenocortical cancer (ACC) cell line NCI-H295R (AID 1963990); further: nearly all actives have a fitted effect of over 60% in size
Method in brief: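 IC50 and maximal efficacy derive from four-parameter logistic modelling of titration curves, with reads scaled between DMSO-only wells (0%) and doxorubicin hydrochloride (100% inhibition). Compounds spanned up to 46 uM over 48 h.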
Potency means the concentration at half of the fitted maximal effect.

Row | Compound | activity (max response) [1] | Potency [2] | Potency [1]
1 | CC(C)(c1ccc(OCC(O)CO)cc1)c1ccc(OCC(O)CCl)cc1 (stereo not given) | -21.2% | inactive | –
2 | CCCCCCn1c(=O)c2c(ncn2C)n(C)c1=O | 14% | inactive | –
3 | O=c1c(-c2ccc(O)cc2)coc2cc(O[C@@H]3O[C@H](CO)[C@@H](O)[C@H](O)[C@H]3O)ccc12 | -7.43% | inactive | –
4 | CC(C)(CO)n1cc(C(=O)c2cncc(NC(=O)Cc3ccc(Cl)cn3)c2)c2cnc(N)nc21 | -13.5% | inactive | –
5 | COC(=O)c1c(Cl)c(Cl)c(C(=O)OC)c(Cl)c1Cl | 12.2% | inactive | –
6 | CC(C)NC(=O)N1CC[C@H](N=C2Nc3cc(F)ccc3N(CC(F)F)c3ccc(Cl)cc32)C1 | -16% | inactive | –
7 | Clc1cccc(-c2ccc(-c3nnc(CCCc4ccc5cccnc5n4)o3)cc2)c1 | -11.9% | inactive | –
8 | C[C@H]1CC2[C@@H]3CCC4=CC(=O)C=C[C@]4(C)[C@@]3(F)[C@@H](O)C[C@]2(C)[C@@]1(O)C(=O)CO (stereo not given in full) | -7.86% | inactive | –
9 | O=C(CS)Nc1ccccc1 | -14.1% | inactive | –
10 | CCN(CC)c1ccc(C(=C2C=CC(=[N+](CC)CC)C=C2)c2cc(S(=O)(=O)O)ccc2S(=O)(=O)[O-])cc1 | – | 7.31 µM (active) | 8.2 µM (active)
11 | Cc1cccc(Nc2ccccc2C(=O)O)c1C | 8.3% | inactive | –
12 | CC(=O)N1CCN(c2ccc(NC(=O)Cc3cnc(-c4ccnc(F)c4)c(C)c3)nc2)CC1 | 4.66% | inactive | –
13 | C=CC[N+]1([C@H]2C[C@H]3[C@@H]4CC[C@H]5C[C@H](OC(C)=O)[C@@H](N6CCCCC6)C[C@]5(C)[C@H]4CC[C@]3(C)[C@H]2OC(=O)CC)CCCCC1 | -4.47% | inactive | –
14 | C=C[C@H]1CN2CC[C@H]1C[C@H]2[C@H](O)c1ccnc2ccc(OC)cc12 | -6.74% | inactive | –
15 | CCN(CC)CCNC(=O)c1cc(Br)c(N)cc1OC | -8.12% | inactive | –
16 | CC(C)(Oc1ccc(Cl)cc1)C(=O)OCCCOC(=O)C(C)(C)Oc1ccc(Cl)cc1 | 0.371% | inactive | –
17 | CC(C)(O)C1CCC(Nc2ccc3ncc(-c4cccc(C(F)(F)F)c4)n3n2)CC1 (stereo not given) | -17.2% | 4.47 µM (active) | –
18 | O=C(CN1CCN(Cc2ccc3c(c2)OCO3)CC1)N1c2ccccc2Sc2ccccc21 | -10.1% | inactive | –
19 | CCCCc1nc(Cl)c(CO)n1Cc1ccc(-c2ccccc2-c2nn[nH]n2)cc1 | 12.4% | inactive | –
20 | CC(=O)Nc1c(I)c(NC(C)=O)c(I)c(C(=O)O)c1I | 2.04% | inactive | –
21 | C[C@]1(C(=O)N(CCCC(=O)O)Cc2cccc(Cl)c2)CCN1C(=O)c1csc2ccccc12 | -17.4% | inactive | –
22 | Cc1cnc(NC(=O)c2cc(Oc3cnc(C(=O)N(C)C)nc3)c3cc(C)oc3c2)cn1 | -13.9% | inactive | –
23 | Nc1cc(C(F)(F)F)c(-c2nc(N3CCOCC3)nc(N3CCOCC3)n2)cn1 | – | 2 µM (active) | 11.2 µM (active)
24 | O=C(CCNNC(=O)c1ccncc1)NCc1ccccc1 | -0.798% | inactive | –
25 | CN/C(=C\[N+](=O)[O-])NCCSCc1ccc(CN(C)C)o1 | 0.385% | inactive | –
